Screen size: about 5,500 compounds; about 2,000 (36%) were called active. Inconclusive results (about 18%) are left out. Cut-off read from the data, not from the text of the source: active = normalized growth mostly below about 0.91 (no sharp cut-off); inconclusive = no clear call, values can overlap the other calls; inactive = mostly above about 0.92. This is one part of the list.
Experiment: chemical genetic growth profiling, strain panel (AID 1159580);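 note: tested at 20 µM; growth read once vehicle control cultures reached saturation at 30 °C; 1 = growth at the plate median or of vehicle wells; lower values mean less growth of the strain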
Details: growth OD

Measured: normalized growth

CC(Cc1cccc(C(F)(F)F)c1)NCCOC(=O)c1ccccc1 (configuration not stated)
active: S. cerevisiae deletion strains, locus YLR262C, strain YPT6 (second series), stronger effect = lower value 0.785 | S. cerevisiae deletion strains, locus YLR342W, strain FKS1 (second series), stronger effect = lower value 0.745 | S. cerevisiae deletion strains, locus YLR342W, strain FKS1, stronger effect = lower value 0.88 | S. cerevisiae deletion strains, locus YOR270C, strain vph1, stronger effect = lower value 0.72 | S. cerevisiae deletion strains, locus YPL051W, strain arl3, stronger effect = lower value 0.904
inactive: S. cerevisiae deletion strains, locus YJR075W, strain HOC1, stronger effect = lower value 0.886 | S. cerevisiae deletion strains, locus YKL009W, strain mrt4, stronger effect = lower value 0.974 | S. cerevisiae deletion strains, locus YKL068W, stronger effect = lower value 1.01 | S. cerevisiae deletion strains, locus YKL085W, strain MDH1 (second series), stronger effect = lower value 0.998 | S. cerevisiae deletion strains, locus YKL085W, strain MDH1, stronger effect = lower value 0.998 | S. cerevisiae deletion strains, locus YKL160W, strain elf1, stronger effect = lower value 0.946 | S. cerevisiae deletion strains, locus YKL190W, strain CNB1, stronger effect = lower value 0.982 | S. cerevisiae deletion strains, locus YKR001C, strain vps1, stronger effect = lower value 1.03 | S. cerevisiae deletion strains, locus YKR026C, strain gcn3, stronger effect = lower value 0.987 | S. cerevisiae deletion strains, locus YKR091W, strain srl3, stronger effect = lower value 1 | S. cerevisiae deletion strains, locus YLL001W, strain dnm1, stronger effect = lower value 0.935 | S. cerevisiae deletion strains, locus YLL026W, stronger effect = lower value 0.933 | S. cerevisiae deletion strains, locus YLL041C, strain sdh2, stronger effect = lower value 0.993 | S. cerevisiae deletion strains, locus YLR027C, strain aat2, stronger effect = lower value 0.93 | S. cerevisiae deletion strains, locus YLR039C, strain RIC1, stronger effect = lower value 1.02 | S. cerevisiae deletion strains, locus YLR058C, strain SHM2, stronger effect = lower value 0.967 | S. cerevisiae deletion strains, locus YLR102C, strain apc9, stronger effect = lower value 1.02 | S. cerevisiae deletion strains, locus YLR113W, strain HOG1, stronger effect = lower value 1 | S. cerevisiae deletion strains, locus YLR221C, strain rsa3, stronger effect = lower value 0.956 | S. cerevisiae deletion strains, locus YLR258W, strain gsy2, stronger effect = lower value 0.974 | S. cerevisiae deletion strains, locus YLR262C, strain YPT6, stronger effect = lower value 1.01 | S. cerevisiae deletion strains, locus YLR268W, strain sec22, stronger effect = lower value 0.992 | S. cerevisiae deletion strains, locus YLR320W, strain mms22, stronger effect = lower value 0.913 | S. cerevisiae deletion strains, locus YLR330W, strain CHS5, stronger effect = lower value 0.991 | S. cerevisiae deletion strains, locus YLR357W, strain rsc2, stronger effect = lower value 0.987 | S. cerevisiae deletion strains, locus YLR370C, strain arc18, stronger effect = lower value 0.931 | S. cerevisiae deletion strains, locus YLR371W, strain rom2, stronger effect = lower value 1.02 | S. cerevisiae deletion strains, locus YLR384C, strain iki3, stronger effect = lower value 0.988 | S. cerevisiae deletion strains, locus YLR418C, strain cdc73, stronger effect = lower value 0.978 | S. cerevisiae deletion strains, locus YML016C, strain PPZ1, stronger effect = lower value 0.989 | S. cerevisiae deletion strains, locus YML032C, strain rad52, stronger effect = lower value 0.941 | S. cerevisiae deletion strains, locus YML120C, strain ndi1, stronger effect = lower value 0.953 | S. cerevisiae deletion strains, locus YML124C, strain tub3, stronger effect = lower value 1.02 | S. cerevisiae deletion strains, locus YMR058W, strain fet3, stronger effect = lower value 0.905 | S. cerevisiae deletion strains, locus YMR078C, strain ctf18, stronger effect = lower value 1.02 | S. cerevisiae deletion strains, locus YMR125W, strain sto1, stronger effect = lower value 0.97 | S. cerevisiae deletion strains, locus YMR129W, stronger effect = lower value 0.985 | S. cerevisiae deletion strains, locus YMR205C, strain PFK2, stronger effect = lower value 0.961 | S. cerevisiae deletion strains, locus YMR223W, strain ubp8, stronger effect = lower value 0.947 | S. cerevisiae deletion strains, locus YMR231W, strain pep5, stronger effect = lower value 1 | S. cerevisiae deletion strains, locus YMR263W, strain SAP30, stronger effect = lower value 0.962 | S. cerevisiae deletion strains, locus YMR307W, strain GAS1, stronger effect = lower value 0.955 | S. cerevisiae deletion strains, locus YNL067W, strain RPL9B, stronger effect = lower value 0.923 | S. cerevisiae deletion strains, locus YNL071W, strain lat1, stronger effect = lower value 0.996 | S. cerevisiae deletion strains, locus YNL128W, strain TEP1, stronger effect = lower value 0.951 | S. cerevisiae deletion strains, locus YNL153C, strain GIM3, stronger effect = lower value 0.938 | S. cerevisiae deletion strains, locus YNL183C, strain NPR1, stronger effect = lower value 0.895 | S. cerevisiae deletion strains, locus YNL209W, strain ssb2, stronger effect = lower value 0.963 | S. cerevisiae deletion strains, locus YNL233W, strain BNI4, stronger effect = lower value 0.877 | S. cerevisiae deletion strains, locus YNL248C, strain rpa49, stronger effect = lower value 0.906 | S. cerevisiae deletion strains, locus YNL250W, strain rad50, stronger effect = lower value 1.03 | S. cerevisiae deletion strains, locus YNL271C, strain bni1, stronger effect = lower value 1.01 | S. cerevisiae deletion strains, locus YNL298W, strain CLA4, stronger effect = lower value 1.01 | S. cerevisiae deletion strains, locus YNL307C, strain MCK1, stronger effect = lower value 0.974 | S. cerevisiae deletion strains, locus YNL322C, strain KRE1 (second series), stronger effect = lower value 1.01 | S. cerevisiae deletion strains, locus YNL322C, strain KRE1, stronger effect = lower value 1.01 | S. cerevisiae deletion strains, locus YNR049C, strain mso1, stronger effect = lower value 0.998 | S. cerevisiae deletion strains, locus YNR052C, strain pop2, stronger effect = lower value 0.921 | S. cerevisiae deletion strains, locus YOL006C, strain TOP1, stronger effect = lower value 0.605 | S. cerevisiae deletion strains, locus YOL012C, strain htz1 0.888 | S. cerevisiae deletion strains, locus YOL147C, strain pex11, stronger effect = lower value 1.01 | S. cerevisiae deletion strains, locus YOR001W, strain rrp6, stronger effect = lower value 0.92 | S. cerevisiae deletion strains, locus YOR061W, strain CKA2, stronger effect = lower value 0.994 | S. cerevisiae deletion strains, locus YOR069W, strain VPS5, stronger effect = lower value 0.995 | S. cerevisiae deletion strains, locus YOR070C, strain gyp1, stronger effect = lower value 0.985 | S. cerevisiae deletion strains, locus YOR080W, strain dia2, stronger effect = lower value 0.971 | S. cerevisiae deletion strains, locus YOR083W, strain WHI5, stronger effect = lower value 0.913 | S. cerevisiae deletion strains, locus YOR106W, strain vam3, stronger effect = lower value 0.906 | S. cerevisiae deletion strains, locus YOR136W, strain idh2, stronger effect = lower value 1.01 | S. cerevisiae deletion strains, locus YOR144C, strain elg1, stronger effect = lower value 1.02 | S. cerevisiae deletion strains, locus YOR184W, strain ser1, stronger effect = lower value 1.01 | S. cerevisiae deletion strains, locus YOR231W, strain MKK1, stronger effect = lower value 0.979 | S. cerevisiae deletion strains, locus YOR265W, strain rbl2, stronger effect = lower value 0.975 | S. cerevisiae deletion strains, locus YOR290C, strain snf2, stronger effect = lower value 0.975 | S. cerevisiae deletion strains, locus YOR316C, strain cot1, stronger effect = lower value 1.03 | S. cerevisiae deletion strains, locus YPL055C, strain LGE1, stronger effect = lower value 0.954 | S. cerevisiae deletion strains, locus YPL078C, strain atp4, stronger effect = lower value 0.944 | S. cerevisiae deletion strains, locus YPL106C, strain sse1, stronger effect = lower value 0.975 | S. cerevisiae deletion strains, locus YPL240C, strain hsp82, stronger effect = lower value 0.98 | S. cerevisiae deletion strains, locus YPL241C, strain CIN2, stronger effect = lower value 0.995 | S. cerevisiae deletion strains, locus YPL256C, strain CLN2, stronger effect = lower value 0.969 | S. cerevisiae deletion strains, locus YPR119W, strain clb2, stronger effect = lower value 1.02 | S. cerevisiae deletion strains, locus YPR141C, strain kar3, stronger effect = lower value 1.02 | S. cerevisiae deletion strains, locus YPR163C, strain tif3, stronger effect = lower value 0.928 | S. cerevisiae deletion strains, locus YPR167C, strain met16, stronger effect = lower value 1 | S. cerevisiae deletion strains, strain wtn01, stronger effect = lower value 0.978 | S. cerevisiae strains, strain wild type, stronger effect = lower value 0.955

From PubChem BioAssay AID1159580 (chemical genetic matrix, 2015)
